Tested on: Vero E6 infected with SARS-CoV-2
Assay: inhibition of SARS-CoV-2 cytopathic effect; higher = more antiviral protection, active = above 15
Details: 48 h

Measured: inhibition of SARS-CoV-2 cytopathic effect

Cc1cc(NC(=O)Nc2ccc(N(C)C)cc2)c2cc(F)cc(F)c2n1
inactive: 1 nM -0.11% | 8.33 nM 0.56% | 100 nM 1.66% | 833.33 nM 3.02% | 10000 nM 4.9%

Nc1ccncc1 [dalfampridine]
inactive: 1 nM 0.53% | 8.33 nM 0.41% | 100 nM 1.64% | 833.33 nM 2.49% | 10000 nM 1.18%

Cn1cc(-c2ccc3nnc(Sc4ccc5ncccc5c4)n3n2)cn1
inactive: 1 nM 0.46% | 8.33 nM -0.33% | 100 nM -1.37% | 833.33 nM -0.25% | 10000 nM 3.33%

O=c1c(-c2ccc(O)cc2)coc2c([C@@H]3O[C@H](CO)[C@@H](O)[C@H](O)[C@H]3O)c(O)ccc12 [puerarin]
inactive: 1 nM -2.73% | 8.33 nM -3.08% | 100 nM -2.16% | 833.33 nM 2.34% | 10000 nM -0.84%

COc1ccc(Cl)cc1[C@]1(F)C(=O)Nc2cc(C(F)(F)F)ccc21 [flindokalner]
inactive: 1 nM 2.54% | 8.33 nM 0% | 100 nM -1.3% | 833.33 nM 1.03% | 10000 nM -0.62%

FC(F)OC(F)(F)C(F)Cl (stereo not given) [enflurane]
inactive: 1 nM 1.24% | 8.33 nM 0.43% | 100 nM 1.56% | 833.33 nM -3.51% | 10000 nM -3.14%

CC(=O)[C@H]1CC[C@H]2[C@@H]3CC[C@H]4C[C@H](O)CC[C@]4(C)[C@H]3CC[C@]12C [allopregnanolone]
inactive: 1 nM 0.625% | 8.33 nM 0.465% | 100 nM -0.195% | 833.33 nM 0.8% | 10000 nM -0.82%

OC[C@H]1NC[C@@H](O)[C@@H](O)[C@@H]1O [1-deoxymannojirimycin]
inactive: 1 nM -5.76% | 8.33 nM 0.14% | 100 nM -0.54% | 833.33 nM 1.33% | 10000 nM -0.79%

COc1ccc(CCN)cc1OC [homoveratrylamine]
inactive: 1 nM 0.49% | 8.33 nM 7.09% | 100 nM 12.7% | 833.33 nM 5.43% | 10000 nM 11.1%

CCNC1(C(N)=O)CCN(c2ncnc3c2nc(-c2ccccc2Cl)n3-c2ccc(Cl)cc2)CC1
inactive: 1 nM -2.1% | 8.33 nM 0.22% | 100 nM 1.6% | 833.33 nM 7.17% | 10000 nM -0.26%

COc1ccc2[nH]c(C(=O)c3ccccc3)cc2c1
inactive: 1 nM 0.63% | 8.33 nM 1.49% | 100 nM 0.36% | 833.33 nM 0.6% | 10000 nM 0.07%

O=[N+]([O-])c1ncc[nH]1 [azomycin-(2-nitroimidazole)]
inactive: 1 nM 1.8% | 8.33 nM 1.77% | 100 nM 0.86% | 833.33 nM 2.21% | 10000 nM -0.1%

Cc1nc2n(c(=O)c1CCN1CCC(c3noc4cc(F)ccc34)CC1)CCCC2O (stereo not given) [paliperidone]
inactive: 1 nM -1.5% | 8.33 nM -3.74% | 100 nM -2.02% | 833.33 nM -3.59% | 10000 nM -4.1%

O=S(=O)(c1ccccc1)N(CC(F)(F)F)c1ccc(C(O)(C(F)(F)F)C(F)(F)F)cc1
inactive: 1 nM 1.99% | 8.33 nM 0.95% | 100 nM -0.31% | 833.33 nM 2.71% | 10000 nM -0.14%

Cc1ccc2c(c1)c1c3n2CCNC3CCC1 (stereo not given) [pirlindole]
inactive: 1 nM -1.68% | 8.33 nM -2.42% | 100 nM -1.65% | 833.33 nM 0.99% | 10000 nM -3.66%

Cc1nnc2n1-c1sc(CCC(=O)N3CCOCC3)cc1C(c1ccccc1Cl)=NC2 [apafant]
inactive: 1 nM 2.67% | 8.33 nM -1.44% | 100 nM 0.93% | 833.33 nM 1.94%
active: 10000 nM 29%

O=C(Cn1c(=O)sc2ccc(Cl)cc21)N1CCN(CCO)CC1 [tiaramide]
inactive: 1 nM -2.08% | 8.33 nM -1.84% | 100 nM -3.6% | 833.33 nM -1.93% | 10000 nM 2.14%

O=C(Oc1ccc([N+](=O)[O-])cc1)N1CCC(C(O)(c2ccc3c(c2)OCO3)c2ccc3c(c2)OCO3)CC1
inactive: 1 nM 0.7% | 8.33 nM 6.75% | 100 nM 2.26% | 833.33 nM 1.03% | 10000 nM 1.62%

CC(=O)NS(=O)(=O)c1ccc(NC(=O)c2ccccc2C(=O)O)cc1 [phthalylsulfacetamide]
inactive: 1 nM -0.71% | 8.33 nM -1.43% | 100 nM -0.27% | 833.33 nM 0.53% | 10000 nM -0.38%

Oc1c(Br)cc(Br)c2cccnc12 [broxyquinoline]
inactive: 1 nM -1.46% | 8.33 nM 2.01% | 100 nM -2.42% | 833.33 nM -2.35% | 10000 nM -5.91%

NC(=O)C(c1ccccc1)(c1ccccc1)[C@@H]1CCN(CCc2ccc3c(c2)CCO3)C1 [darifenacin]
inactive: 1 nM -1.18% | 8.33 nM 0.61% | 100 nM 2.83% | 833.33 nM 0.42% | 10000 nM -5.65%

CC1(C)OC[C@@H](COC(=O)CCc2ccc(OC[C@@H](O)CNCCNC(=O)N3CCOCC3)cc2)O1 [landiolol]
inactive: 1 nM -7.81% | 8.33 nM -4.59% | 100 nM -1.18% | 833.33 nM -1.43% | 10000 nM -1.67%

C=C[C@]1(C)C[C@@H](OC(=O)CS[C@@H]2C[C@H]3CC[C@@H](C2)N3C)[C@]2(C)[C@H](C)CC[C@]3(CCC(=O)[C@H]32)[C@@H](C)[C@@H]1O [retapamulin]
inactive: 1 nM -0.46% | 8.33 nM 2.42% | 100 nM 1.21% | 833.33 nM 1.93% | 10000 nM -0.87%

COc1cc(OC)nc(O[C@H](C(=O)O)C(OC)(c2ccccc2)c2ccccc2)n1 [darusentan]
inactive: 1 nM 0.26% | 8.33 nM -0.2% | 100 nM 0.62% | 833.33 nM -2.26% | 10000 nM -0.49%

O=C(Nc1ccc(Br)cc1)c1cc(Br)cc(Br)c1O [tribomsalan]
inactive: 1 nM -1.03% | 8.33 nM -3.93% | 100 nM -1.03% | 833.33 nM -0.02% | 10000 nM 6.65%

CCCn1c(=O)[nH]c2nc(-c3ccc(S(=O)(=O)N4CCN(c5ccc(Cl)cc5)CC4)cc3)[nH]c2c1=O
inactive: 1 nM -0.12% | 8.33 nM 0.44% | 100 nM -0.16% | 833.33 nM 1.71% | 10000 nM 1.22%

NC(=O)CCCCn1ccc(/N=C(\N)NCC(F)(F)F)n1
inactive: 1 nM 0.43% | 8.33 nM 2.16% | 100 nM -1.98% | 833.33 nM 0.05% | 10000 nM -0.82%

C[C@]12C=CC(=O)C=C1CC[C@@H]1[C@@H]2[C@@H](O)C[C@@]2(C)[C@H]1CC[C@]2(O)C(=O)COC(=O)CCC(=O)O [prednisolone-hemisuccinate]
inactive: 1 nM -1.49% | 8.33 nM 0.74% | 100 nM 3.44% | 833.33 nM 3.76% | 10000 nM 1.85%

COc1cccc(OCCCN)c1-c1cc(Nc2cnc(C#N)cn2)n[nH]1
inactive: 1 nM -0.1% | 8.33 nM 0.79% | 100 nM -1.17% | 833.33 nM -4.06% | 10000 nM -3.92%

Cc1ccc(CCCO)c(NCc2ccc3nc(NCCCN4CCOCC4)n(Cc4nc(C)ccc4O)c3c2)c1
inactive: 1 nM 0.48% | 8.33 nM -0.28% | 100 nM -0.6% | 833.33 nM -1.09% | 10000 nM -1.76%

NC(=O)N1C(=O)/C(=C(\O)c2cccs2)c2cc(Cl)ccc21 [tenidap]
inactive: 1 nM 1.19% | 8.33 nM 1.1% | 100 nM 0.33% | 833.33 nM 1.99% | 10000 nM -5.52%

Clc1cccc(/C=N/N=C/c2cccc(Cl)c2)c1 [3,3'-dichlorobenzaldazine]
inactive: 1 nM 2.78% | 8.33 nM 1.74% | 100 nM 1.33% | 833.33 nM 1.92% | 10000 nM 1.46%
